# Shown are actives, neighbours in structure and some others; about 2.3% of the full set was active somewhere.
# CHRM1 antagonist = human CHRM1 antagonism; CHO-K1 hM1, Fluo-8 calcium fluorescence, ACh EC80 antagonist; 360,000 compounds, 1.3% hits; P11229; inhibition, % at 3 µM;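 active means percent inhibition above its own plate's cutoff, namely the mean of that plate's compound wells plus 3 SD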;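 further: peak over basal fluorescence ratio during 140 s after agonist addition; 0% = ACh EC80 plus DMSO and 100% = DMSO alone without agonist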
# Target sequence (P11229 whole entry, looked up): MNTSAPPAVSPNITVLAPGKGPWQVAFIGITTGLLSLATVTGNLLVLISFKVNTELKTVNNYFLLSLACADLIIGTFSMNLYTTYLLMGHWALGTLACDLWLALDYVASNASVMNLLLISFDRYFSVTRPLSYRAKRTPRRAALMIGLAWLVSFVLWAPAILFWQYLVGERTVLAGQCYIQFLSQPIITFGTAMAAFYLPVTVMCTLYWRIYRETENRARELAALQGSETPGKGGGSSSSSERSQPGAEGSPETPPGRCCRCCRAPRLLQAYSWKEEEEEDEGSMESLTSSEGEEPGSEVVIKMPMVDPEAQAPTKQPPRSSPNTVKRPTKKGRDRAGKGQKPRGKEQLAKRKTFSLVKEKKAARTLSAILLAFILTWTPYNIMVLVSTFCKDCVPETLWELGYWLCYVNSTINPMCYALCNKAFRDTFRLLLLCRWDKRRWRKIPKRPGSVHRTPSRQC
# CHRM1 agonist = agonists of human M1 muscarinic receptor; CHO-K1 hM1, Fluo-8 calcium fluorescence, agonist mode; 0% DMSO, 100% acetylcholine EC100; AID 588814; activation, % at 3 µM; P11229; 360,000 compounds, 0.33% hits;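 active means activation above the run's mean compound activation plus 3 SD, cut at about 16% in these data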;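 further: peak over basal fluorescence ratio within a 140 s kinetic read after compound addition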
# M1 PAM = potentiates human M1 receptor response to acetylcholine | activation, % at 3 µM | P11229 | 360,000 compounds, 0.088% hits | CHO-K1 hM1, Fluo-8 calcium fluorescence, ACh EC20; 0% = ACh EC20, 100% = maximal ACh | AID 588819; in the data active means activation above about 19%, passing the limit was not always enough
# CHO-K1 Ca PAM = counter-screen for M1 PAMs: effect in parental CHO-K1 cells | ATP EC20, Fluo-8 calcium fluorescence; 0% at ATP EC20, 100% at ATP max | activation, % at 3 µM | 360,000 compounds, 0.02% hits;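 active means activation above the run cutoff, the mean activation of all test compounds plus 3 SD, cut at about 40% in these data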;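 further: peak over basal fluorescence ratio in a 140 s read after ATP addition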
# CHO-K1 Ca ag = nonselective activator or artifact in parental CHO-K1 cells. Fluo-8 calcium fluorescence; scaled to maximal ATP response, vehicle zero. activation, % at 3 µM. 360,000 compounds, 0.48% hits. AID 602248; in the data active means activation above about 15%;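 further: untransfected CHO-K1 host cells lacking M1 receptor as counterscreen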
# CHO-K1 Ca antag = counter-screen for M1 antagonists: effect in parental CHO-K1 cells. ATP-induced calcium, Fluo-8 fluorescence. inhibition, % at 3 µM. 360,000 compounds, 0.6% hits. AID 602250;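 active means inhibition above a per-plate cutoff, the plate's mean sample inhibition plus 3 SD, cut at about 24% in these data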;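 further: 0% = DMSO plus EC80 ATP and 100% = DMSO alone without ATP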
# The depositor's hits bear a star; x = not tested or not shown.
SMILES,CHRM1 antagonist,CHRM1 agonist,M1 PAM,CHO-K1 Ca PAM,CHO-K1 Ca ag,CHO-K1 Ca antag
CCOC(=O)C1(CCOc2ccccc2)CCN(C(C)CSC)CC1 (stereo not drawn),2.8,-9.3,-9.6,24.1,3.5,-15.4
COC(=O)C1=C(c2ccc(Cl)c(C(F)(F)F)c2)C[C@@H]2CC[C@H]1N2C(=O)NCc1ccco1,-5.1,-10.9,4.4,1.1,-0.8,-12.8
Cc1ccccc1-n1c(-c2ccc([N+](=O)[O-])cc2)nc2ccccc2c1=O,49.5*,-10.3,-29.3,10.2,0.6,-2.5
CCn1ccnc1CN1CCCC(C(=O)c2cccc(C(F)(F)F)c2)C1 (stereo not drawn),77.6*,-9.8,-27.0,7.6,3.5,-4.4
Cc1ccc(Cn2nc(C(=O)Nc3ccc(Br)cc3)cc2C)cc1,17.8,3.7,-0.9,12.1,7.7,13.0
CCC(=NCc1ccc(F)cc1)c1c(O)n(C)c(=O)n(C)c1=O,8.0,2.8,-0.9,18.2,4.3,-7.9
Oc1cccc(/C=N/NP(=S)(c2ccccc2)c2ccccc2)c1,-0.3,-3.3,1.6,-8.4,-0.2,24.7*
CN(C)CCSC1c2ccccc2CSc2ccccc21 (stereo not drawn),98.8*,-8.0,-27.2,9.4,2.8,-2.0
CC(C)(C)c1ccc(C(=O)C2CCCN(C3CCC3)C2)cc1 (stereo not drawn),51.8*,-6.8,-22.4,15.6,1.2,-8.2
CCCCCCn1c(O)c(C=NCCN2CCOCC2)c(=O)[nH]c1=O,-6.9,-8.0,11.7,10.3,17.2*,7.0
COC(=O)[C@@H](c1ccccc1)C1CCCCN1 (stereo partly drawn),11.7,-13.8,-5.2,-3.2,0.1,-1.2
C[N+]1(C)C2CCC1CC(OC(=O)c1c[nH]c3ccccc13)C2 (stereo not drawn),-26.3,-8.3,-6.7,25.9,-0.1,-12.1
COc1cc(C(=O)OC2C[C@H]3CC[C@@H](C2)N3)ccc1O (stereo partly drawn),94.8*,-9.7,-27.2,14.0,-0.2,-14.3
CCOC(=O)C1(CCOc2ccccc2)CCN(C2Cc3ccccc3C2)CC1,45.9*,-4.9,-21.9,11.3,3.2,-9.4
Cc1nc2cc(OC(=O)N(C)Cc3cccc(-c4ccncc4)c3)ccc2s1,x,x,x,-11.1,13.3,5.0
CCN(CC)c1ccc(CNCCc2ccccc2F)cc1,56.4*,-8.0,-27.5,10.6,7.7,-9.1
O=P(Nc1ccccc1)(Nc1ccccc1)Oc1ccccc1,2.3,-3.7,-2.7,23.6,10.7,-9.4
CCN1/C(=C/C=C/C2=[N+](CC)c3ccccc3C2(C)C)C(C)(C)c2ccccc21,100.3*,460.4*,-27.9,-15.4,437.1*,94.9*
CC(=O)N1CCC(N2CCCC(C(=O)c3cccc(Cl)c3)C2)CC1 (stereo not drawn),47.7*,-14.2,-34.0,18.8,-0.2,-5.5
O=c1c2ccccc2nc(-c2ccc([N+](=O)[O-])cc2)n1-c1ccccc1,7.2,-4.5,-1.4,15.8,0.2,-7.5
C[N+]1=C(/C=C/Nc2ccccc2)C(C)(C)c2ccccc21,8.7,-12.1,-5.9,1.5,-0.1,16.8
CN(C)c1ccc(/C=C/[N+](=O)[O-])cc1,41.1*,11.2,3.6,-4.3,14.2,11.8
C#CC[N+]1(C)[C@@H]2CC[C@H]1CC(OC(=O)C(CO)c1ccccc1)C2 (stereo partly drawn),99.0*,-8.8,-31.2,6.0,0.2,-16.8
O=P(Nc1ccccc1)(Oc1ccccc1)Oc1ccccc1,36.9*,-3.2,-17.4,12.8,7.0,-3.0
CN1OCC2Cn3c(nc4ccccc43)C21 (stereo not drawn),-12.8,5.4,27.2*,-2.1,-0.2,-8.5
SMILES,CHRM1 antagonist,CHRM1 agonist,M1 PAM,CHO-K1 Ca PAM,CHO-K1 Ca ag,CHO-K1 Ca antag
C[N+]1(C)CCC(OC(=O)C(c2ccccc2)c2ccccc2)CC1,96.3*,-7.8,-25.2,6.6,0.2,1.0
Cc1cccc(NP(=O)(Oc2ccccc2)Oc2ccccc2)c1C,29.8*,-2.8,-16.9,16.0,16.8*,-4.4
O=C(c1cccc(C(F)(F)F)c1)C1CCCN(Cc2ncc[nH]2)C1 (stereo not drawn),17.4,-13.1,-28.8,16.9,0.9,-9.7
C[N+]1(C)[C@@H]2CC[C@H]1CC(OC(=O)[C@@H](CO)c1ccccc1)C2 (stereo partly drawn),101.6*,-8.7,-28.5,-6.9,-0.1,17.9
O=C(CN1CCCCC1)c1ccc(F)cc1,-10.3,-2.8,6.2,15.2,0.9,-5.9
O=c1[nH]c2ccccc2n1C1CCN(CCCC(c2ccc(F)cc2)c2ccc(F)cc2)CC1,7.4,21.3*,-10.3,-13.2,-0.2,14.3
O=P(Nc1ccccc1)(Nc1ccccc1)Oc1cccc(Cl)c1,30.3,9.5,-20.0,5.4,41.5*,2.9
CC(C)(C)c1ccc(CSc2cnn(C(C)(C)C)c(=O)c2Cl)cc1,27.4,3.7,-6.4,-10.2,18.0*,31.5*
CCNC(=S)N1CCn2cccc2C1c1cccnc1 (stereo not drawn),-14.2,-1.1,9.4,2.1,0.1,-8.7
C[n+]1c(-c2ccccc2)cc(CCCCc2cc(-c3ccccc3)[n+](C)c(-c3ccccc3)c2)cc1-c1ccccc1,54.6*,-4.9,-19.0,-0.9,-0.3,-5.5
COc1cc(C(=O)OC2C[C@H]3CC[C@@H](C2)N3C)ccc1O (stereo partly drawn),-0.3,-9.8,-4.3,8.1,0.6,-10.2
O=c1c2ccccc2nc(-c2ccccc2)n1-c1ccncc1,10.5,-1.2,7.4,-3.7,-0.1,30.6*
O=C(c1ccccc1)C(CN1CCCC1)c1ccccc1 (stereo not drawn),50.9*,-6.5,-25.6,25.8,-0.1,1.8
COc1cc2c(cc1OC)C(C(=O)N(C)C1CCCCC1)C1CCCCN1C2=O (stereo not drawn),-11.5,-7.6,7.2,-2.9,1.2,11.2
CCc1cc(=O)[nH]c(SCCCF)n1,-3.1,-7.1,4.1,16.6,0.7,-4.3
C[N+]1(C)C2CCC1CC(OC(=O)c1ccco1)C2 (stereo not drawn),3.2,-6.9,-4.2,26.4,1.3,-17.1
CC1c2ccccc2-n2nncc2CN1C (stereo not drawn),-3.2,-3.3,1.6,1.9,3.0,8.3
CN1CC2CN(Cc3ccccc3)S(=O)(=O)C2C1 (stereo not drawn),-15.4,-1.7,2.5,5.9,0.6,-10.8
Cc1ccc(-c2cc(-c3ccccc3)cc(-c3ccccc3)[n+]2-c2ccc(C(=O)O)cc2)cc1,-7.5,-0.1,14.8,-1.2,-0.3,-14.1
C[N+]1(C)C2CC[C@H]1CC(OC(=O)C(CO)c1ccccc1)C2 (stereo partly drawn),100.1*,-7.4,-26.5,-0.7,0.4,11.4
CNC(=O)Oc1ccccc1C1CCCCC1,-19.0,-4.6,8.0,11.0,-0.2,-14.6
